Test results: the supplement of paper PMC13380429

Test system: Vero E6 infected with SARS-CoV-2
Assay: inhibition of SARS-CoV-2 cytopathic effect; higher = more antiviral protection, active = above 15
Details: 48 h

Measured: inhibition of SARS-CoV-2 cytopathic effect

Nc1ccc(S(=O)(=O)Nc2cnc3ccccc3n2)cc1 [sulfaquinoxaline]
inactive: 1 nM -0.58% | 8.33 nM 1.74% | 100 nM -1.77% | 833.33 nM -2.18% | 10000 nM 1.39%

O=P(O)(NCCCl)NCCCl [palifosfamide]
inactive: 1 nM 0.85% | 8.33 nM 0.49% | 100 nM 3.57% | 833.33 nM -1.07% | 10000 nM -7.07%

COc1ccc(Cl)c(Nc2nc3ccccc3nc2NS(=O)(=O)c2cccc(NC(=O)C(C)(C)N)c2)c1 [pilaralisib]
inactive: 1 nM 0.3% | 8.33 nM 0.48% | 100 nM 1.1% | 833.33 nM 0.71% | 10000 nM -1.82%

CCNCc1cc(C(C)(C)C)c(O)c(C(C)(C)C)c1
inactive: 1 nM 1.75% | 8.33 nM -0.5% | 100 nM 1.78% | 833.33 nM 0.46% | 10000 nM 1.14%

O=C(NC1CCN(CCCCC2(C(=O)NCC(F)(F)F)c3ccccc3-c3ccccc32)CC1)c1ccccc1-c1ccc(C(F)(F)F)cc1 [lomitapide]
active: 10000 nM 20.9%
inactive: 1 nM 0.13% | 8.33 nM -1.36% | 100 nM 0.35% | 833.33 nM -1.45%

CCC(CC)Nc1nc(C)c(-c2ccc(OC(F)(F)F)cc2OC)nc1OC
inactive: 1 nM 1.38% | 8.33 nM 3.16% | 100 nM 1.61% | 833.33 nM 0.57% | 10000 nM -0.01%

COC(=O)c1c(C)[nH]c(C)c1C(=O)c1ccccc1Cc1ccccc1
inactive: 1 nM 1.06% | 8.33 nM -1.02% | 100 nM 0.4% | 833.33 nM -3.62% | 10000 nM -3.09%

Cc1ccc2c(Cl)cc(Cl)c(O)c2n1 [chlorquinaldol]
inactive: 1 nM -1.39% | 8.33 nM -0.32% | 100 nM -1.09% | 833.33 nM -1.86% | 10000 nM 0.43%

Cn1c(=O)c2c(ncn2CC(=O)O)n(C)c1=O [acefylline]
inactive: 1 nM -0.43% | 8.33 nM 3.14% | 100 nM 12.4% | 833.33 nM 0.66% | 10000 nM 0.73%

Cn1nc(-c2ccc(C(F)(F)F)cc2)nc2c(=O)n(C)c(=O)nc1-2 [walrycin-B]
inactive: 1 nM -1.05% | 8.33 nM -0.74% | 100 nM 1.15% | 833.33 nM 12.5% | 10000 nM -12.8%

CC(C)C[C@H](NC(=O)CNC(=O)c1cc(Cl)ccc1Cl)B(O)O [ixazomib]
active: 10000 nM 22.9%
inactive: 1 nM -2.33% | 8.33 nM 2.02% | 100 nM 5.21% | 833.33 nM -11%

O=C(NCc1ccc(Oc2ccccc2)cc1)c1nc(-c2cc(Br)c(O)c(Br)c2)no1
inactive: 1 nM -1.01% | 8.33 nM -0.54% | 100 nM 0% | 833.33 nM 0.07% | 10000 nM 0.36%

CC1CS(=O)(=O)CCN1/N=C/c1ccc([N+](=O)[O-])o1 (stereo not given) [nifurtimox]
inactive: 1 nM -0.09% | 8.33 nM 0.8% | 100 nM -1.28% | 833.33 nM 2.01% | 10000 nM 1.23%

O=[N+]([O-])c1ncc[nH]1 [azomycin-(2-nitroimidazole)]
inactive: 1 nM 1.8% | 8.33 nM 1.77% | 100 nM 0.86% | 833.33 nM 2.21% | 10000 nM -0.1%

CCCCC/C=C\C/C=C\CCCCCCCC(=O)NCCCC(=O)O [GABA-linoleamide]
inactive: 1 nM 0.87% | 8.33 nM 4.17% | 100 nM 1.92% | 833.33 nM -0.22% | 10000 nM -0.15%

Nc1ncnc2c1ncn2[C@@H]1O[C@H](CO)[C@@H](O)[C@H]1O [adenosine]
inactive: 1 nM 2.02% | 8.33 nM 3.5% | 100 nM 0.67% | 833.33 nM -1.84% | 10000 nM 1.06%

O=c1cc(N2CCNCC2)oc2c(-c3ccccc3)cccc12
inactive: 1 nM 0.61% | 8.33 nM -3.07% | 100 nM -0.37% | 833.33 nM 0.12% | 10000 nM 1.5%

Cn1c(=O)cc(N2CCC[C@@H](N)C2)n(Cc2cc(F)ccc2C#N)c1=O [trelagliptin]
inactive: 1 nM -1.51% | 8.33 nM 0.34% | 100 nM 1.49% | 833.33 nM -0.45% | 10000 nM 3.01%

O=C(O)c1ccccc1Nc1cccc(OCc2ccc3ccccc3n2)c1
inactive: 1 nM -0.27% | 8.33 nM 2.38% | 100 nM 0.56% | 833.33 nM 0.3% | 10000 nM -0.51%
